Molecules are shown by their SMILES. Out of some 300,000 compounds screened, about 3,700 (1.2%) were called active. Inconclusive results (about 20%) are left out. The call rests on the fitted dose curve; tested in HEK293 cells. For the sample, actives were picked, then their nearest neighbours and some compounds at random.
On the % scale 0 is the no-effect control and ±100 the full control effect; potency means the concentration at half of the fitted maximal effect.

A short description of this assay: qHTS for Inhibitors of binding or entry into cells for Lassa Virus. Further: nearly all actives have a fitted effect of over 50% in size. The conditions noted are these: Lassa virus pseudotype entry inhibition, cell reporter; series mostly up to 37.9 µM; activity change, negative = inhibition: at the top concentration.
`N#Cc1c(N)n(CCOC(=O)c2ccc(Cl)cc2)c2nc3ccccc3nc12`: the “activity change, negative = inhibition” value was 9.1% (inactive). As to `CC(C)CN1CC(C)C(=O)N(c2ccccc2)C1=S` (centres undefined), the “activity change, negative = inhibition” value is 16.6% [at 46.1 µM] (inactive). The same measure, in the same setting: as for `Oc1[nH]c2ccccc2c1N=Nc1c(F)c(F)c(F)c(F)c1F`, the figure is 13.9% (inactive). `O=C(COC(=O)c1cnccn1)Nc1ccc(Cl)cc1C(F)(F)F`: the “activity change, negative = inhibition” value was 11.6% (inactive).

As to `COc1cc(C(=O)Nn2c(CC(C)C)nc3ccccc3c2=O)cc(OC)c1OC`, the “activity change, negative = inhibition” value is 18.2% (inactive). On the same count and under the same terms, the result for `O=C(CCCN1C(=O)/C(=C\c2ccccc2)SC1=S)Nc1ccccc1O` reads -22.6% [at 46.1 µM] (inactive); that for `COc1ccc(NC(=O)c2ccc3nc(C(C)C)oc3c2)cc1OC`, 16.1% [at 46.1 µM] (inactive); that for `O=C(c1ccc(F)c(S(=O)(=O)N2CCOCC2)c1)N(CCc1ccccc1)Cc1ccccc1`, -2.24% (inactive). Still for that read-out and setting: as for `COc1cccc(N(CC(=O)N2CCc3ccccc3C2)S(C)(=O)=O)c1`, the figure is -7.14% (inactive); as for `CSCCC(NS(=O)(=O)c1ccccc1F)C(=O)N1CC=C(c2ccccc2)CC1` (centres undefined), 4.87% (inactive).

For the compound `CCOc1ccc2oc(C(=O)N(CC)CC(=O)Nc3ccc(NC(C)=O)cc3)c(C)c2c1`, the “activity change, negative = inhibition” value was -17.5% (inactive).

As for `Cc1cc(C)c(S(=O)(=O)NCC(c2ccc3c(c2)OCO3)N2CCOCC2)c(C)c1` (centres undefined), the “activity change, negative = inhibition” value was -16.8% (inactive). On the same count and under the same terms, as for `Cc1cc(C)cc(NC(=O)COc2coc(CN3CCN(c4ccccc4)CC3)cc2=O)c1`, the figure is -7.74% (inactive).

As to `C=CCn1cc(C(=O)NCc2ccc(Cl)cc2)c(=O)c2cc(S(=O)(=O)N(CC)CC)ccc21`, the Potency was 0.398 µM (active). With `COc1ccc(C(=O)ON=C2c3ccccc3-c3ccccc32)cc1OC`, the “activity change, negative = inhibition” value is 21.5% (inactive). Regarding `O=C(CSc1nnc(COc2ccc(Cl)cc2)n1Cc1ccco1)N1CCNC1=O`, the “activity change, negative = inhibition” value was -12.1% (inactive). On the same count and under the same terms, the result for `CC1=CCC2C(=O)N(c3cccc(C(=O)NC(C)c4ccccc4)c3)C(=O)C2C1` (centres undefined) reads -2.44% (inactive); that for `COc1cccc(NC(=O)CC2C(=O)NCCN2C(=S)Nc2ccc(F)cc2)c1` (centres undefined), 0.0127% (inactive). With `CCOc1ccc(CN2CCNC(=O)C2CC(=O)NCCCC2CCCC2)cc1` (centres undefined), the “activity change, negative = inhibition” value is -20.2% (inactive). Still for that read-out and setting: the result for `COc1ccc(C(=O)C(C)OC(=O)c2cccc(S(=O)(=O)Nc3c(C)n(C)n(-c4ccccc4)c3=O)c2)cc1` (centres undefined) reads -2.92% (inactive).

Take `CN1CCN(c2ccc(S(=O)(=O)Nc3ccccc3)cc2[N+](=O)[O-])CC1`: the “activity change, negative = inhibition” value was -6.99% (inactive). Same read-out and setting: as for `COc1ccccc1NC(=O)Nc1nc(CC(=O)Nc2ccccc2F)cs1`, the figure is 3.87% (inactive); as for `CC1CN(C(=S)SCC(=O)c2ccccc2)CC(C)O1` (centres undefined), 3.79% (inactive).

Regarding `CCOc1cc(C(C(=O)NCC2CCCO2)N(C(=O)Cn2nnc3ccccc32)c2cccc(OC)c2)ccc1O` (centres undefined), the “activity change, negative = inhibition” value was 11.2% (inactive). As to `Cc1cc(Cl)nc(NC(=O)Nc2cccc(Cl)c2)n1`, the “activity change, negative = inhibition” value was -0.962% [at 46.1 µM] (inactive). Turning to `COc1cc2c(cc1O)[C@H](Cc1ccc(Oc3cc(C[C@@H]4NCCc5cc(OC)c(O)cc54)ccc3O)cc1)NCC2`, the “activity change, negative = inhibition” value is 3.88% (inactive). Take `COc1ccc(OC)c(Cc2cnc3nc(N)nc(N)c3c2C)c1`: the Potency was 0.251 µM (active). Consider `O=C1C2C3C=CC(C3)C2C(=O)N1c1ncc([N+](=O)[O-])s1` (centres undefined), for which the “activity change, negative = inhibition” value was 4.2% [at 46.1 µM] (inactive). With `COc1ccc(C(=O)O/N=C(\N)Cc2ccc(Cl)cc2Cl)cc1OC`, the Potency was 20 µM (active). For `Cc1ccc(C(=O)NC(C)c2ccccc2)cc1Br` (centres undefined), the Potency is 11.6 µM (active). For `CCN(CC)c1ccc(/C=N/Nc2nc(C)cc(=O)[nH]2)cc1`, the “activity change, negative = inhibition” value was -18.2% (inactive).

Consider `Cc1ccc(Oc2ccc(N)cc2)cc1`, for which the “activity change, negative = inhibition” value was 21.7% (inactive). As for `COc1ccc(C(=O)Nc2ccccc2C(=O)N/N=C/c2ccc(O)c(OC)c2)cc1`, the Potency is 0.355 µM (active).

Consider `CCN1CCC2(CC1)N=C(c1ccc(F)cc1)C(=S)N2C(=O)c1ccc(C)cc1`, for which the Potency was 8.91 µM (active).

In the case of `CC(=O)/C(=N\Nc1ccc(Cl)cc1Cl)Sc1cccc2cccnc12`, the Potency is 11.2 µM (active). Turning to `Cc1cccc(NC(=S)NCc2ccc3[nH]c4c(c3c2)CCCC4)c1`, the Potency is 20.6 µM (active).

Consider `COc1ccc(C2NCCCC2c2ccccc2)cc1` (centres undefined), for which the “activity change, negative = inhibition” value was 6.16% (inactive). On to `O=C(Cc1ccccc1Cl)N1CCOCC1`, for which the “activity change, negative = inhibition” value is 3.06% [at 46.1 µM] (inactive). On the same count and under the same terms, as for `CC(=O)Oc1cccc(N2C(=O)C3CC=C(Cl)CC3C2=O)c1` (centres undefined), the figure is 24.4% (inactive). Turning to `CCOC(=O)C1CCN(C(=O)CN2C(=O)NC(C)(c3ccc4cc(OC)ccc4c3)C2=O)CC1` (centres undefined), the “activity change, negative = inhibition” value was -0.475% [at 46.1 µM] (inactive). The same measure, in the same setting: the result for `O=c1c2c(nc3nc[nH]n13)CCC2` reads 9.91% (inactive). For the compound `CSc1ncccc1C(=O)NCC(c1ccco1)N1CCCCC1` (centres undefined), the “activity change, negative = inhibition” value is 1.83% (inactive).

On to `CC(C)CC(=O)c1c[nH]c(C(=O)NCc2ccccc2)c1`, for which the Potency was 7.94 µM (active).

`Cc1noc(C)c1/C=N/Nc1ccc2ccccc2n1`: the “activity change, negative = inhibition” value was -25.4% (inactive). As for `CC(C)(C)OC(=O)N/N=C/c1cn(-c2ccccc2)nc1-c1cccnc1`, the “activity change, negative = inhibition” value was -13.6% [at 46.1 µM] (inactive). In the case of `Nc1ncnc2c1cnn2C1CC(O)C(CO)O1` (centres undefined), the “activity change, negative = inhibition” value is -5.6% [at 46.1 µM] (inactive). With `CN1CCN(CCCCOc2cccc3ccccc23)CC1`, the “activity change, negative = inhibition” value is -3.92% [at 46.1 µM] (inactive). For `Cc1cccc(Cn2c(SCCO)nc3c2c(=O)n(C)c(=O)n3C)c1`, the “activity change, negative = inhibition” value was -2.24% (inactive). Still for that read-out and setting: the result for `COC(=O)c1cnc(N2CCN(c3ccccc3OC)CC2)c2ccccc12` reads -11.8% [at 46.1 µM] (inactive); that for `COc1ccc(C(=O)Nc2ccc(NC(=O)C(C)C)nc2)cc1`, -17.8% (inactive).

Consider `CCc1c(Nc2ccccc2Cl)nc(N)[nH]c1=O`, for which the “activity change, negative = inhibition” value was 2.83% [at 46.1 µM] (inactive). On the same count and under the same terms, as for `CC(Nc1nc(C(F)(F)F)nc2ccccc12)c1cccs1` (centres undefined), the figure is -11.1% (inactive); as for `N#CCN(C(=O)COC(=O)C1CC2CCCC(C1)C2=O)c1ccccc1` (centres undefined), 0.703% [at 46.1 µM] (inactive).

With `COC(=O)c1sccc1NC(=O)CC1C(=O)NCCN1C(=O)Nc1ccc(F)cc1F` (centres undefined), the “activity change, negative = inhibition” value was 8.52% [at 46.1 µM] (inactive). As for `NS(=O)(=O)c1ccc(N=Nc2c(=O)[nH]c3ccc4[nH]cccc4c23)cc1`, the Potency is 0.628 µM (active). `O=C(CCl)Nc1cccc(CP(=O)(c2ccccc2)c2ccccc2)c1`: the Potency is 7.94 µM (active). As to `O=[N+]([O-])c1cc(Br)c(O)c(/C=N/Nc2nc3ccccc3s2)c1`, the “activity change, negative = inhibition” value was 12.3% [at 46.1 µM] (inactive). Same read-out and setting: as for `COC(=O)CNC(=O)c1ccc(OC2CCN(C(=O)C3CC3)CC2)cc1`, the figure is 11.7% [at 46.1 µM] (inactive). Same read-out and setting: as for `O=C(NC1CC(=O)N(c2ccccc2)C1)c1ccco1` (centres undefined), the figure is 0.379% [at 46.1 µM] (inactive). Still for that read-out and setting: the result for `COC(=O)C(C)Sc1nc2c(c(=O)n(C)c(=O)n2C)n1Cc1cccc(C)c1` (centres undefined) reads 5.84% (inactive); that for `CN(CCc1ccccn1)C1CCCN(S(=O)(=O)c2ccccc2Cl)C1` (centres undefined), -13.5% [at 46.1 µM] (inactive). As to `CCOC(=O)c1ccc(NC(=O)c2ccc(NC(=O)C3CCCO3)cc2)cc1` (centres undefined), the “activity change, negative = inhibition” value is -16.3% [at 46.1 µM] (inactive).

On to `COc1ccc(C(C(=O)NC2CCCCC2)N(C(=O)c2snc(C(N)=O)c2N)c2ccccc2OC)cc1` (centres undefined), for which the Potency was 10 µM (active).

Regarding `COCCn1c(SC(C)C(=O)NC2CC2)nnc1-c1cccc(C)c1` (centres undefined), the “activity change, negative = inhibition” value is -8.47% [at 46.1 µM] (inactive).

With `COc1ccc(C(=O)Nc2ccccc2C(=O)N/N=C/c2ccccc2OC)cc1`, the “activity change, negative = inhibition” value was 5.36% (inactive). Same read-out and setting: as for `CCNC(=S)N1CCN(S(=O)(=O)c2ccc(Cl)s2)CC1`, the figure is -8.37% (inactive); as for `O=C(Nc1ccccc1C(=O)Nc1ccncc1)c1ccc([N+](=O)[O-])cc1`, 12.2% (inactive). The same measure, in the same setting: the result for `COc1ccc(OC)c(Cc2nnc(CCC(=O)NC3CCCC3)o2)c1` reads 0.521% (inactive).

In the case of `OC(CN=c1sc2ccccc2n1CC(O)COc1ccccc1)COc1ccccc1` (centres undefined), the Potency was 20.6 µM (active).

The values are drawn from PubChem BioAssay AID540256 (National Center for Advancing Translational Sciences (NCATS), 2011).
